Measured values published in the supplement of paper PMC13094657.
Structures can show the parent of a compound that is named as a salt. ± gives the standard deviation of the averaged measurements.

How the values were obtained:
MDA-MB-231 [1] = experiment: cell viability relative to vehicle unstimulated control (fraction); higher = more viable cells; conditions: pre-treatment time: 18 h then 24 h IFNg/TNF
MDA-MB-231 [2] = experiment: kynurenine production, fold change vs DMSO IFNg/TNF control; higher = more kynurenine produced (less inhibition); conditions: pre-treatment time: 18 h then 24 h IFNg/TNF
In short: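 MDA-MB-231 cells (7 × 10^4/well, 96-well plates, seeded 24 h earlier) were pre-treated 18 h with each natural product in 0.1% DMSO, then stimulated 24 h with IFNγ (1 U/ml) and TNF (6.25 ng/ml) at 37°C. Supernatant kynurenine was read at 492 nm after trichloroacetic acid and p-dimethylaminobenzaldehyde treatment, against 0–100 μM standards. Kynurenine production is the fold change over cytokine-stimulated vehicle wells on the same plate, averaged over duplicate plates in the first screening round.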
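Throughout, for cell viability relative to vehicle unstimulated control: viability of the cells left after supernatant collection, read with Deep Blue dye added for 4 h, as absorbance at 570 nm minus 600 nm.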

| Compound | cell viability (MDA-MB-231 [1]) | kynurenine production (MDA-MB-231 [2]) |
| --- | --- | --- |
| COc1cc2c(cc1OC)-c1c(OC)c(OC)cc3c1[C@H](C2)N(C)CC3 [(S)-Glaucine (commercial standard)] | 1.07 ± 0.065 | 0.852 ± 0.067 |
| CC1=C[C@@H]2C(=O)[C@]3(C=C(C)[C@H](O)[C@@]3(O)[C@@H]1O)[C@H](C)C[C@@H]1[C@H]2C1(C)C [20-Deoxyingenol] (compound dose: 10 uM) | 0.975 ± 0.11 | 0.703 ± 0.12 |
| CC(C)(C)[C@]1(O)CC2OC(=O)CC23C(=O)OC2OC(=O)[C@H](O)C231 (some centres undefined) [Bilobalide] (compound dose: 10 uM) | 1.01 ± 0.015 | 0.774 ± 0.031 |
| CC(C)=CCC[C@](C)(O)[C@H]1CC[C@]2(C)[C@@H]1[C@H](O)C[C@@H]1[C@@]3(C)CC[C@H](O)C(C)(C)[C@@H]3[C@@H](O[C@@H]3O[C@H](CO)[C@@H](O)[C@H](O)[C@H]3O)C[C@]12C [Ginsenoside Rh1] (compound dose: 10 uM) | 0.999 ± 0.025 | 0.852 ± 0.15 |
| C[C@@H]1CC[C@H]2[C@@H](C)C(=O)O[C@@H]3O[C@@]4(C)CC[C@@H]1[C@]32OO4 [Artemisinin] (compound dose: 10 uM) | 1.06 ± 0.079 | 0.581 ± 0.11 |
| CN1C2CCC1CC(O)C2 (centres undefined) [Tropine] (compound dose: 10 uM) | 0.938 ± 0.13 | 0.902 ± 0.2 |
| CN1[C@@H]2C[C@@H](OC(=O)[C@H](CO)c3ccccc3)C[C@H]1[C@@H]1O[C@@H]12 [Scopolamine hydrobromide] (compound dose: 10 uM) | 0.983 ± 0.025 | 0.811 ± 0.067 |
| CC1=C[C@]23C(=O)[C@@H](C=C(CO)[C@@H](O)[C@]2(O)[C@H]1O)[C@H]1[C@@H](C[C@H]3C)C1(C)C [Ingenol] (compound dose: 10 uM) | 0.906 ± 0.051 | 0.846 ± 0.12 |
| CC(C)[C@]12O[C@H]1[C@@H]1O[C@@]13[C@@]1(C)CCC4=C(COC4=O)[C@@H]1C[C@@H]1O[C@@]13C2=O [Triptonide] (compound dose: 10 uM) | 0.637 ± 0.069 | 0.218 ± 0.019 |
| C/C=C(\C)C(=O)N[C@@H](c1ccccc1)[C@@H](O)C(=O)O[C@H]1C[C@@]2(O)[C@@H](OC(=O)c3ccccc3)[C@@H]3[C@]4(OC(C)=O)CO[C@@H]4C[C@H](O)[C@@]3(C)C(=O)[C@H](OC(C)=O)C(=C1C)C2(C)C [Cephalomannine] (compound dose: 10 uM) | 0.738 ± 0.071 | 0.267 ± 0.06 |
| CC(=O)OC(C)(C)/C=C/C(=O)[C@](C)(O)[C@H]1[C@H](O)C[C@@]2(C)[C@@H]3CC=C4[C@H](C[C@H](O)C(=O)C4(C)C)[C@]3(C)C(=O)C[C@]12C [Cucurbitacin B] (compound dose: 10 uM) | 0.396 ± 0.061 | 0.189 ± 0.096 |
| C=C1CCC2C(/C=C(\C)C(=O)C3(OC(C)=O)CC(C)C(OC(=O)c4ccccc4)C3C1OC(C)=O)C2(C)C (centres undefined) [Euphorbia factor L3] (compound dose: 10 uM) | 1.05 ± 0.019 | 0.89 ± 0.11 |
| CN1[C@@H]2CC[C@H]1C[C@H](O)C2 [Pseudotropine] (compound dose: 10 uM) | 1.052 ± 0.0024 | 1.14 ± 0.4 |
| CC1=C[C@]23C(=O)[C@@H](C=C(COC(=O)c4ccccc4)[C@@H](O)[C@]2(O)[C@H]1OC(=O)c1ccccc1)[C@H]1[C@@H](C[C@H]3C)C1(C)C [Ingenol 3,20-dibenzoate] (compound dose: 10 uM) | 1.05 ± 0.061 | 0.6413 ± 0.0018 |
| C[C@@H]1C(=O)O[C@H]2[C@H](O)[C@@]34O[C@@H]5OC(=O)[C@H](O)[C@@]56[C@H](C(C)(C)C)[C@H](O)C(OC3=O)[C@]64[C@@]12O (some centres undefined) [Ginkgolide C] (compound dose: 10 uM) | 0.9704 ± 0.0066 | 0.947 ± 0.088 |
| CC(=O)OC12COC1CC(O)C1(C)C(=O)C(O)C3=C(C)C(O)CC(O)(C(OC(=O)c4ccccc4)C21)C3(C)C (centres undefined) [10-Deacetylbaccatin III] (compound dose: 10 uM) | 0.999 ± 0.017 | 0.849 ± 0.18 |
| O=C(/C=C/c1ccccc1)OC[C@H]1O[C@@H](O[C@@H]2OC=C[C@H]3[C@H](O)[C@@H]4O[C@]4(CO)[C@@H]23)[C@H](O)[C@@H](O)[C@@H]1O [Picroside I] (compound dose: 10 uM) | 0.9642 ± 0.0044 | 0.923 ± 0.05 |
| CC(C)=CCCC(C)(O)C1CCC2(C)C1C(O)CC1C3(C)CCC(OC4OC(CO)C(O)C(O)C4O)C(C)(C)C3CCC12C [20(R)-Ginsenoside Rh2] (compound dose: 10 uM) | 1.08 ± 0.052 | 0.958 ± 0.21 |
| C=C1CC[C@H]2[C@@H](/C=C(\C)C(=O)[C@@]3(OC(C)=O)C[C@H](C)[C@H](OC(=O)Cc4ccccc4)[C@@H]3[C@H]1OC(C)=O)C2(C)C [Deoxy euphorbia factor L1] (compound dose: 10 uM) | 1.07 ± 0.074 | 0.9513 ± 0.0042 |
| COc1cc([C@@H]2c3cc4c(cc3C[C@H]3COC(=O)[C@@H]32)OCO4)cc(OC)c1OC [4-deoxypodophyllotoxin] (compound dose: 10 uM) | 0.814 ± 0.042 | 0.623 ± 0.19 |
| C=C(CO)C(=O)O[C@H]1CC(=C)[C@@H]2C[C@H](O)C(=C)[C@@H]2[C@H]2OC(=O)C(=C)[C@@H]21 [Cynaropicrin] (compound dose: 10 uM) | 0.69 ± 0.16 | 0.0672 ± 0.056 |
| CO[C@H]1CCN2[C@@H]3C=CC4=CC(=O)O[C@]4(C3)[C@@H]2C1 [Securitinine] (compound dose: 10 uM) | 0.983 ± 0.035 | 0.734 ± 0.084 |
| C=C[C@H]1[C@H](O[C@@H]2O[C@H](CO)[C@@H](O)[C@H](O)[C@H]2O)OC=C2C(=O)OCC[C@H]21 [Sweroside] (compound dose: 10 uM) | 0.996 ± 0.063 | 0.832 ± 0.17 |
| C=C(C)C(=O)O[C@H]1[C@@H]2[C@H](C)C(=O)O[C@@H]2C[C@@H](C)[C@@H]2C=CC(=O)[C@]21C [Arnicolide D] (compound dose: 10 uM) | 0.784 ± 0.08 | 0.153 ± 0.067 |
| O=C1C=C2C=C[C@@H]3C[C@@]2(O1)[C@H]1CCCCN31 [Securinine] (compound dose: 10 uM) | 0.89 | 0.213 ± 0.096 |
| C[C@@H]1CC[C@@]2(OC1)O[C@H]1[C@@H](O)[C@H]3[C@@H]4CC[C@H]5C[C@@H](O[C@@H]6O[C@H](CO)[C@H](O[C@@H]7O[C@H](CO)[C@@H](O)[C@H](O[C@@H]8OC[C@@H](O)[C@H](O)[C@H]8O)[C@H]7O[C@@H]7O[C@H](CO)[C@H](O)[C@H](O[C@@H]8O[C@H](CO)[C@@H](O)[C@H](O)[C@H]8O)[C@H]7O)[C@H](O)[C@H]6O)[C@H](O)C[C@]5(C)[C@H]4CC[C@]3(C)[C@H]1[C@@H]2C [Digitonin] (compound dose: 10 uM) | 0.694 ± 0.021 | 0.617 ± 0.019 |
| COc1cc(C(=O)O[C@H]2[C@@H]3C=CO[C@@H](O[C@@H]4O[C@H](CO)[C@@H](O)[C@H](O)[C@H]4O)[C@@H]3[C@@]3(CO)O[C@@H]23)ccc1O [Picroside II] (compound dose: 10 uM) | 0.923 ± 0.039 | 0.919 ± 0.16 |
